What all share (format): functional
The target of assay [1] is Solute carrier family 2, facilitated glucose transporter member 1 (Homo sapiens) (UniProt P11166). The assay is described as follows: ST_JUDE_LEISH: Cytotoxicity at 2uM final concentration against transgenic Leishmania Mexicana promastigotes LmGLUT1 that are glucose transport deficient and complemented with the human glucose transporter GLUT1. Activity is measured by DNA content using SYBR green in vitro.

Assay [2] deals with Hexose transporter 1 (Plasmodium falciparum) (UniProt O97467). The assay is described as follows: ST_JUDE_LEISH: Cytotoxicity at 2uM final concentration against transgenic Leishmania Mexicana promastigotes LmPfHT that are glucose transport deficient and complemented with the Plasmodium falciparum hexose transporter. Activity is measured by DNA content using SYBR green in vitro.

The target of assay [3] is Glucose transporter (Leishmania mexicana) (UniProt O61059). Briefly: ST_JUDE_LEISH: Cytotoxicity at 2uM final concentration against transgenic Leishmania Mexicana promastigotes LmGT2 that are glucose transport deficient and complemented with the L. Mexicana glucose transporter 2. Activity is measured by DNA content using SYBR green in vitro.

Chain of Solute carrier family 2, facilitated glucose transporter member 1 (Homo sapiens) (P11166 whole entry): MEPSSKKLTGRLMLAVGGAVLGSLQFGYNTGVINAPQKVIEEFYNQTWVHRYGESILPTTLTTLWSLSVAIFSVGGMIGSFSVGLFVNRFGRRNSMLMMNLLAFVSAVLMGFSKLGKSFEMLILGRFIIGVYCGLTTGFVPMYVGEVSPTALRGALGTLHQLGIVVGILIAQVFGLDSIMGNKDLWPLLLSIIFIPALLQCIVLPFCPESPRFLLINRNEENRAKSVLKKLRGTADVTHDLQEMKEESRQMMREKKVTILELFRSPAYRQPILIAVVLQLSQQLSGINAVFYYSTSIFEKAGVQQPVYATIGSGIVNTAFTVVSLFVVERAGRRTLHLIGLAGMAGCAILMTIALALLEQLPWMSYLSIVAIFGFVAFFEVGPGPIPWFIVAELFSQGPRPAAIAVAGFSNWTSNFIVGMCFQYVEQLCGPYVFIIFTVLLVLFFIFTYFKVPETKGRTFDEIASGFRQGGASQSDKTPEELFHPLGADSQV

On to `Cc1c2ccc(N(C)c3ccnc(Nc4ccc5c(c4)nc(NC(C)C)n5C)n3)cc2nn1C`, for which the inhibition in assay [1] was 0.46%; in assay [2] it was 1.01%; in assay [3] it was -1.42%.
In the same order, the values of `O=S(=O)(NCCN1CCCC1)c1ccc(-c2cccc(CNCc3ccsc3)c2)s1` are 5.4%, 2.42% and -1.72%.
The matching figures for `CCNc1cc(C(=O)NC(Cc2ccccc2)C(O)CNC(C)(C)CCCC(C)C)c(F)c(N2CCCS2(=O)=O)c1` (stereo not given): -2.99%, -1.24% and 1.59%.
For `COC(=O)c1cccc(CNCc2ccc(-c3ccc(-c4nc5ccccc5[nH]4)s3)cc2)c1`, the figures for the inhibition in assay [1], in assay [2] and in assay [3] were 9.31%, 9.04% and 9.28%, respectively.
As for `Cc1ccccc1C1CCN(C2CCC(NC(=O)/C=C/c3ccccc3C(F)(F)F)CC2)CC1` (stereo not given), the results for the inhibition in assay [1], in assay [2] and in assay [3] were 3.47%, -0.14% and 4.39%, respectively.
The matching figures for `CCCN(CCC)CCCOc1ccc(C(=O)c2c(-c3ccc(OCCCN(CCC)CCC)cc3)oc3ccc(Cl)cc23)cc1`: 70.8%, 49.3% and 31.1%.
The matching figures for `CN(C)CCNCc1ccc(-c2ccc3c(Nc4ccc(Cl)cc4F)ccnc3c2)o1`: 1.23%, 0.82% and -1.76%.
The matching figures for `N#Cc1ccc(N(CCOc2ccc(Cl)c(Cl)c2)Cc2ccccc2C(F)(F)F)cc1C(F)(F)F`: 2.54%, -0.11% and 0.26%.
In the case of `CCCCNC(=O)[C@H](Cc1ccccc1)NC(=O)c1ccc(O)c(-c2ccc(Cl)c(Cl)c2)c1`, the inhibition in assay [1] came to 6.46%; in assay [2], 2.06%; in assay [3], 3.71%.
Regarding `CC(C)c1cc(C(=O)N[C@@H](Cc2ccccc2)[C@H](O)CNC2CCCCC2)cc(N2CCCC2=O)c1`, the inhibition in assay [1] is 2.19%; in assay [2] it was 1.07%; in assay [3], 2.18%.
As to `Nc1ncc(-c2ccsc2)c2ccc(-c3cc(NCc4ccccc4)ncn3)cc12`, the inhibition stood at 10.1% in assay [1], 8.31% in assay [2] and 7.39% in assay [3].
The matching figures for `Cc1cc(N2CCCC2)nc(NC(=N)Nc2cccc(C(F)(F)F)c2)n1`: 6.6%, 7.28% and 2.22%.
As to `CN(C)CCOc1cc(NC(=O)Nc2ccc(-c3ccccc3)cc2Cl)ccc1I`, the inhibition in assay [1] is 1.19%; in assay [2] it was 0.57%; in assay [3], -2.09%.
In the same order, the values of `O=C(NC1CCC(N2CCN(c3cccc4[nH]ccc34)CC2)CC1)c1cc2cccnc2[nH]1` (stereo not given) are 12%, 13.2% and 7.93%.
On to `N#Cc1ccc(C(=O)Nc2cccc(-c3ccc(CN4CCCC4)cc3)c2)cc1`, for which the inhibition in assay [1] turned out to be 11.4%; in assay [2] it was 9.72%; in assay [3], 9.04%.
In the same order, the values of `O=C(C=Cc1ccc(Cl)c(Cl)c1)NCCCCCN1CCC(CCCNC(=O)C2CC2c2ccccc2)CC1` (stereo not given) are 1.26%, 0.65% and 1.16%.
In the same order, the values of `N=C(N)NCCCN(Cc1ccccc1)c1ccccc1` are 3.87%, 2.61% and 1.89%.
In the same order, the values of `CN(C)CCOc1cccc(NC(=O)Nc2ccc(-c3ccccc3)cc2)c1` are 2.67%, 1.78% and 1.53%.
`CN1CCN(c2ccnc3cc4c(cc23)N(C(=O)Nc2ccc3c(c2)CCCC3=O)CC4)CC1`: the inhibition in assay [1] was 1.37%; in assay [2] it was 1.56%; in assay [3], 0.75%.
In the same order, the values of `COc1ccc(CNCc2ccc(-c3ccc(-c4nc5cccc(C)c5[nH]4)cc3)cc2)cc1` are 18.1%, 17.2% and 10.3%.
The matching figures for `Cc1noc(C)c1-c1cccc(CNCc2ccc(-c3cccc(-c4nc5cc(F)ccc5[nH]4)c3)cc2)c1`: 11.3%, 10.1% and 10.8%.
Take `OC1=C2C(=Nc3ccccc3SC2c2cccs2)c2ccccc21` (stereo not given): the inhibition was determined as 12.2% in assay [1], 10.8% in assay [2] and 1.64% in assay [3].
For the compound `Cc1cc(F)ccc1-c1nc(Nc2ccncc2)c2ccn(C)c2n1`, the inhibition in assay [1] was 1.12%; in assay [2] it was 2.6%; in assay [3], 0.38%.
With `CC(C)S(=O)(=O)N1CCN(Cc2ccc3c(c2)nc(NC(=O)c2ccsc2)n3C[C@H](O)c2ccccc2)CC1`, the figures for the inhibition in assay [1], in assay [2] and in assay [3] were 2.63%, 1% and -0.17%, respectively.
For `CN1CCN(c2ccnc3ccc(NC(=O)Nc4ccc(Br)cc4)cc23)CC1`, the inhibition in assay [1] was -0.59%; in assay [2] it was 0.3%; in assay [3], 0.32%.
On to `Cc1cc(N[C@@H](Cc2ccccc2)C(=O)NCCc2ccccc2)nc(NCCc2ccc(F)cc2)n1`, for which the results for the inhibition in assay [1], in assay [2] and in assay [3] were -1.91%, -1.86% and -1.12%, respectively.
The matching figures for `N#Cc1cccc(C(=O)Nc2cccc(-c3cccc(CN4CCNCC4)c3)c2)c1`: 4.13%, 6.34% and 3.25%.
The matching figures for `CN(C)CCCN1CCN(C(=O)c2cc3cc(-c4ccccc4)ccc3n2S(=O)(=O)c2ccccc2)CC1`: 60.9%, 24.3% and 2.85%.
The matching figures for `CC(C)C(NC(=O)c1c(F)cccc1F)C(=O)Nc1ccc(Cc2nc3ccccc3s2)cc1` (stereo not given): -1.47%, 2.55% and 1.42%.
On to `COc1ccc(NC(=O)c2csc(-c3cc(NC(=O)c4ccnc(N5CCCC5)c4)ccc3C)c2)cc1N1CCN(C)CC1`, for which the inhibition in assay [1] is 1.89%; in assay [2], 2.56%; in assay [3], -1.28%.
The matching figures for `Cc1ccc(/C=C/C(=O)N2CCC(CCN3CCC(c4c[nH]c5ccccc45)CC3)CC2)cc1C`: 1.87%, 1.19% and 6.17%.
For the compound `O=C(/C=C/c1ccc(Cl)cc1)NCCCCCN1CCN(C(=O)C=Cc2ccc(Cl)c(Cl)c2)CC1`, the inhibition was 2.44% in assay [1], 0.82% in assay [2] and -2.29% in assay [3].
On to `COc1cccc2cc(C(=O)N[C@@H](CC(C)C)C(=O)N[C@H](C=NN3CCCC3=O)Cc3ccccc3)oc12`, for which the inhibition came out at 2.46% in assay [1], 5.52% in assay [2] and 2.7% in assay [3].
The matching figures for `c1ccc2[nH]c(Nc3ccc(Nc4nc5ccccc5[nH]4)cc3)nc2c1`: 0.45%, 0.37% and 0.51%.
The matching figures for `CC(C)c1ccc(NC(=O)c2ccc(NCCCN(C)Cc3ccccc3)c([N+](=O)[O-])c2)cc1`: 0.47%, -1.98% and -0.53%.

In general, inhibition refers to the relative decrease from the control value, in per cent.

These data come from ChEMBL document CHEMBL3433997, “St. Jude Leishmania screening dataset” (2016).
